According to PubChem BioAssay (EPA / NIEHS):
Calls of active or inactive are those of the source. The calls were made as follows: active = hit-call score of the fitted dose curve at least 0.9, where 1 is the maximum; inactive = score below 0.9.

assay: ATG_TCF_b_cat_CIS: Attagene CIS-FACTORIAL HepG2 Assay for human T-Cell-Factor with beta-catenin (TCF/b-cat) (AID 2282965); conditions: HepG2 TCF/beta-catenin cis-reporter transcription, actives raise or lower the signal
Method: ATG_CIS is a cell-based, multiplexed-readout assay that uses HepG2, a human liver cell line, with measurements taken at 24 hours after chemical dosing in a 24-well plate.ATG_TCF_b_cat_CIS is one of 52 assay component(s) measured or calculated from the ATG_CIS assay. It is designed to make measurements of mRNA induction, a form of inducible reporter, as detected with fluorescence intensity signals by Reverse transcription polymerase chain reaction (RT-PCR) and Capillary electrophoresis technology.Data from the assay component ATG_TCF_b_cat_CIS was analyzed into 1 assay endpoint. This assay endpoint, ATG_TCF_b_cat_CIS, was analyzed with bidirectional fitting relative to DMSO as the negative control and baseline of activity. Using a type of inducible reporter, measures of mRNA for gain or loss-of-signal activity can be used to understand the reporter gene at the transcription factor-level as they relate to the gene TCF7 and TCF7L2 and LEF1 and TCF7L1. Furthermore, this assay endpoint can be referred to as a primary readout, because this assay has produced multiple assay endpoints where this one serves a reporter gene function. To generalize the intended target to other relatable targets, this assay endpoint is annotated to the dna binding intended target family, where the subfamily is HMG box protein.
Human liver HepG2 cells are transiently transfected with multiple reporter transcription units (MRTUs) in 6-well plates using FuGene 6 reagent (Roche; 3 ml FuGene/1 mg DNA). The MRTU constructs are regulated by a cis-regulating element (promoter). […] A major difference between the CIS and TRANS system is that in CIS activities of endogenous TFs are measured, whereas the TRANS assay evaluates changes in activities of exogenous, chimeric NR-Gal4 proteins. […] At the end of 24 hour incubation, total RNA was isolated using TriZol reagent (Invitrogen). The isolated RNA is then reverse-transcribed using oligo(dT) primer and Mo-MLV reverse transcriptase (Invitrogen) with DNAse I (Ambion) treatment for 30 min. The one-tenth of the produced cDNA was amplified by PCR using Taq DNA polymerase (Invitrogen) and two reporter sequence-specific primers. The PCR products were fluorescently labeled by primer extension with 6-arboxyfluorescein (6-FAM) 5'-labeled reporter sequence-specific primer (2 min at 95 C, 20 s at 68 C and 10 min at 72 C) and these products were digested with 5U of HpaI (New England Biolabs) for 2h at 37 C. The fragments were purified using Qiaquick PCR columns (Qiagen), analyzed on an ABI 3130xL genetic analyzer (Applied Biosystems) with peak positions identified by using a set of X-rhodamine (ROX)-labeled MapMarker1000 molecular weight standards (BioVentures). The raw capillary electrophoresis data was processed using Attagraph software (Attagene).

Compound | outcome | AC50
CC(C)c1cccc(C(C)C)c1N | inactive | –
O=C(C=Cc1ccccc1)OCCc1ccccc1 | inactive | –
CCC(C)c1ccccc1 (stereo not given) | inactive | –
CC1(C)[C@@H]2CC[C@@]1(C)C(=O)C2 | inactive | –
CC(C)=NNC(N)=S | inactive | –
C=C(C)C1CC=C(C)C(OC(C)=O)C1 (stereo not given) | inactive | –
CCCCCCOc1ccc(N)cc1 | inactive | –
CC1(C)CCC[C@]2(C)[C@H]3CC(=O)O[C@]3(C)CC[C@@H]12 | inactive | –
C=C1C[C@H]2[C@@H]3C=C(C)C4=CC(=O)CC[C@]4(C)[C@H]3CC[C@]2(C)[C@@]1(OC(C)=O)C(C)=O | – | 18.9 µM (active)
CCC(C)(O)CCCC(C)C (stereo not given) | inactive | –
C=CC(=O)OCCCCCCCCCC | inactive | –
CC(C)CCCCCOC(=O)CS | inactive | –
CCCCCCCCCC[N+](C)(CCCCCCCCCC)CCC[Si](OC)(OC)OC | inactive | –
CCCCCCC=O | inactive | –
O=C(O)C(F)(F)C(F)(F)C(F)(F)C(F)(F)C(=O)O | inactive | –
CCNc1nc(NC(C)(C)C)nc(OC)n1 | inactive | –
CC(CC(C)C)=NO | inactive | –
C=C(C)C(=O)OCCCCCCCCCCCC | inactive | –
Cc1ccccc1CCO | inactive | –
CCCCOCCOCCOC(C)=O | inactive | –

Compound | outcome | AC50
CC(C)(O)Cc1ccccc1 | inactive | –
CCC(C)N (stereo not given) | inactive | –
CCCCCC(=O)OCC | inactive | –
CC(=O)C(C)C | inactive | –
CC(C)(CO)COC(=O)C(C)(C)CO | inactive | –
CCCCC(CC)COC(=O)/C=C/c1ccc(OC)cc1 (stereo not given) | inactive | –
CCN(CC)c1cccc(C)c1 | inactive | –
C=CC(C)(O)CC/C=C(\C)CC (stereo not given) | inactive | –
Cc1cc(=O)[nH]c(=O)[nH]1 | inactive | –
CC=C(C)C(C)=O | inactive | –
CC1CCC(C(C)(C)S)C(=O)C1 (stereo not given) | inactive | –
C[N+](C)(C)CCCNS(=O)(=O)C(F)(F)C(F)(F)C(F)(F)C(F)(F)C(F)(F)C(F)(F)C(F)(F)C(F)(F)F | inactive | –
Cn1cccc1 | inactive | –
CCCC=C(C=O)CC | inactive | –
O=c1c(O)c(-c2ccc(O)cc2O)oc2cc(O)cc(O)c12 | inactive | –
CCCCCCCC(=O)OCC | inactive | –
O=C(OCCc1ccccc1)c1ccccc1 | inactive | –
Fc1ccc(Br)cc1 | inactive | –
CC(C)CC(=O)OCc1ccccc1 | inactive | –
CC(c1cc(C(C)(C)C)cc(C(C)(C)C)c1O)c1cc(C(C)(C)C)cc(C(C)(C)C)c1O | inactive | –
